NPC1 prom act: qHTS Assay for NPC1 Promoter Activators | actives 2.4% (n = 320,000) | Potency, µM (series often up to 9.22 µM), actives largely listed as activators | Huh7 NPC1 promoter luciferase reporter, 24 h | AID 485313, 2010; also: nearly all actives have a fitted effect of over 60% in size
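Readout is luciferase luminescence, reflecting NPC1 promoter activation in stably transfected Huh7 cells after 24 h compound exposure at 37 °C in reduced-serum medium with 10% FBS.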
uPA generation: qHTS for Inhibitors of Cell Surface uPA Generation | actives 0.31% (n = 330,000) | Potency, µM (series often up to 38.3 µM), most hits filed as inhibitors | cell surface uPA generation assay, qHTS; active = well fitted inhibition curve with a large enough effect; inconclusive = small, poorly fitted or top-dose-only effect; inactive = no such curve, though single readings can be large or run the other way; tested in mouse RAW 264.7 cells; also: nearly all actives have a fitted effect of over 55% in size
SMN2 splice up: qHTS Assay for Enhancers of SMN2 Splice Variant Expression; AID 1458, 2008; Potency, µM (top dose mostly 46.1 µM), hits mostly activators; HEK293 SMN2-luciferase splicing reporter, luminescence, 30-36 h; actives 2.8% (n = 210,000); also: nearly all actives have a fitted effect of over 55% in size
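HEK293 cells carry an SMN2 […]–luciferase reporter in which exon 7 inclusion puts luciferase in frame. Cells were plated 10-12 h before compound addition, then incubated 30-36 h at 37C. ONE-Glo luminescence was read; sodium butyrate at 4.5 mM final served as control.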
Rab9 promoter act: qHTS Assay for Rab9 Promoter Activators; Huh7 Rab9 promoter-luciferase reporter, luminescence, 24 h; Potency, µM (series often up to 9.22 µM), actives largely listed as activators; actives 2.8% (n = 320,000); also: nearly all actives have a fitted effect of over 60% in size
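Quantitative HTS format; Huh7 Rab9-luciferase reporter cells (1500/well) receive compound 2 h post-plating, incubate 24 h at 37 °C, then get luciferase reagent for 10 min before luminescence reading.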
ELG1 genotox: qHTS screen for small molecules that induce genotoxicity in human embryonic kidney (HEK293T) cells expressing luciferase-tagged ELG1. HEK293T ELG1-luciferase reporter, luminescence, 16 h. Potency, µM (series often up to 46 µM), usual class: activators. actives 1.3% (n = 330,000); also: nearly all actives have a fitted effect of over 60% in size
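Screening used a luciferase reporter fused to human ELG1 in HEK293T cells. Luminescence was read on a CCD plate imager after 16 hr exposure and 30 min ONE-Glo incubation.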
FLuc counter: qHTS profiling assay for firefly luciferase inhibitor/activator using purifed enzyme and Km concentrations of substrates (counterscreen for miR-21 project); purified FLuc, Km substrates, luminescence inhibition; actives 6.9% (n = 360,000); Potency, µM (doses to about 57.5 µM), hits mostly inhibitors; Luciferin 4-monooxygenase (Photinus pyralis), P08659; also: nearly all actives have a fitted effect of over 55% in size
Target sequence (P08659 whole entry, looked up): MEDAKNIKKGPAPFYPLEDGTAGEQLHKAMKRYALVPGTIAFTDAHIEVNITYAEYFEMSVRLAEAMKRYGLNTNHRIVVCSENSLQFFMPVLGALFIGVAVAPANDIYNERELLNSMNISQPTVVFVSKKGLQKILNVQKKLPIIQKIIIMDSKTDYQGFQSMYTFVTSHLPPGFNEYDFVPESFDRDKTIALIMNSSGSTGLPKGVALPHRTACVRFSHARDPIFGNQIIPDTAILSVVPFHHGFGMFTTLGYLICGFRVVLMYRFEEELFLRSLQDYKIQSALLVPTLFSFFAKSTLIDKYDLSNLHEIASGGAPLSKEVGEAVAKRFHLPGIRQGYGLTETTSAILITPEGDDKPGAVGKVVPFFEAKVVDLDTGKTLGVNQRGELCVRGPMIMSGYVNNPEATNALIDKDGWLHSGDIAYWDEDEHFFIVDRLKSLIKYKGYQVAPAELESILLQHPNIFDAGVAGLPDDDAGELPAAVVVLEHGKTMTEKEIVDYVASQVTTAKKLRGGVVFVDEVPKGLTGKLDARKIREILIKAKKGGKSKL
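Biochemical qHTS of compounds, final roughly 60 µM downward over six points, against 10 nM purified firefly luciferase using Km concentrations of substrates (10 uM D-luciferin, 10 uM ATP) in Tris acetate pH 7.5 buffer; luminescence output.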
Of the large screens only hits and unclear results are named; the others gave an inactive call. Hits are enriched below; roughly 7.3% of the tested compounds scored in any of these assays. Unless noted, calls follow the shape of the dose curve; as a rule, active = well fitted curve in the direction sought with a large enough effect; inconclusive = small, poorly fitted or top-dose-only effect, or another doubt; inactive = no such curve, though single readings can be large; an effect the other way counts as inactive or inconclusive.

Cc1c(C(=O)N(C)Cc2ccccc2)sc2nc(-c3ccc(F)cc3)cn12	none (no result: NPC1 prom act, uPA generation, SMN2 splice up, Rab9 promoter act, ELG1 genotox)
NC(=O)c1c(NC(=O)c2ccc(N3C(=O)CCC3=O)cc2)sc2c1CCCC2	FLuc counter 11µM (no result: SMN2 splice up)
O=C(Nc1ccc(F)cc1F)NC1CC1	none
Cc1cc(N2CCCCC2)n2nc(C)c(-c3ccccc3)c2n1	FLuc counter 19µM (no result: SMN2 splice up)
O=C(Cc1c[nH]c2ccccc12)NCc1ccc(Cl)cc1	FLuc counter inconclusive
COc1ccc(C2=NN3C(=O)c4c(ccc(OC)c4OC)C3C2)cc1 (centres undefined)	FLuc counter 17µM
Cc1ccc2oc(-c3ccc(NC(=O)CC(C)C)cc3)nc2c1	NPC1 prom act 0.28µM, SMN2 splice up inconclusive, Rab9 promoter act inconclusive, ELG1 genotox 2.3µM, FLuc counter 0.76µM
CC1CCN(C(=O)CN2c3cccc4cccc(c34)S2(=O)=O)CC1	none (no result: SMN2 splice up)
COc1cccc(C=O)c1OCCCOc1cccc2cccnc12	NPC1 prom act inconclusive, uPA generation inconclusive, Rab9 promoter act 4.5µM, ELG1 genotox 18µM, FLuc counter inconclusive (no result: SMN2 splice up)
COc1cccc(NC(=O)C(=S)NC2CCCCC2)c1	NPC1 prom act 2µM, SMN2 splice up 3.5µM, Rab9 promoter act 0.79µM, ELG1 genotox inconclusive, FLuc counter 2.4µM
Cc1cccc(NC(=S)NNC(=O)c2ccccc2Br)c1	SMN2 splice up 13µM, Rab9 promoter act 3.2µM, FLuc counter inconclusive
Cc1nc(C)c(-c2csc(Nc3ncccc3C)n2)s1	NPC1 prom act 2.5µM, Rab9 promoter act 1.3µM, ELG1 genotox inconclusive, FLuc counter 6.7µM (no result: SMN2 splice up)
Cn1cc(Br)c(C(=O)Nc2sc3c(c2C(N)=O)CCCC3)n1	Rab9 promoter act inconclusive, FLuc counter 3µM (no result: SMN2 splice up)
O=C(c1ccccc1)n1ccc(-c2cnc(-c3ccccc3)s2)n1	NPC1 prom act 1.4µM, SMN2 splice up 3.5µM, Rab9 promoter act 1.6µM, ELG1 genotox 1.6µM, FLuc counter 4.3µM
CCc1ccc(C(=O)c2oc3nc(C)cc(C)c3c2N)cc1	FLuc counter 15.1µM (no result: uPA generation)
COc1ccc2nc(Nc3sc4c(c3C(N)=O)CCCC4)sc2c1	FLuc counter 11µM
COc1cc(OC)cc(C(=O)Nc2ccc3c(c2)OCCO3)c1	NPC1 prom act 3.98µM, SMN2 splice up 10µM, Rab9 promoter act 3.16µM, ELG1 genotox inconclusive, FLuc counter 3.01µM
c1ccc(-c2nc(-c3cccnc3)cs2)cc1	NPC1 prom act inconclusive, Rab9 promoter act inconclusive, ELG1 genotox inconclusive, FLuc counter 12µM (no result: SMN2 splice up)
C[C@](O)(c1ccccc1)c1nccc2ccccc12	none (no result: NPC1 prom act, uPA generation, Rab9 promoter act, ELG1 genotox, FLuc counter)
COc1ccc(OC)c(NC(=O)c2ccc3nc(C(C)C)oc3c2)c1	none (no result: NPC1 prom act, uPA generation, SMN2 splice up, Rab9 promoter act, ELG1 genotox)
CC(C)Cc1nnc(NC(=O)CCC(=O)Nc2ccccc2F)s1	none (no result: SMN2 splice up)
CCCC(=O)Nc1nc(C)c(-c2csc(Nc3ccccc3C)n2)s1	FLuc counter inconclusive
N#Cc1ccccc1NC(=O)c1ccc2c(Cl)c3c(nc2c1)CCCC3	NPC1 prom act inconclusive, SMN2 splice up 10µM, Rab9 promoter act 3.5µM, FLuc counter 3.8µM
Cc1cc(NC(=O)Nc2ccc(Cl)cc2)no1	FLuc counter inconclusive (no result: SMN2 splice up)
Cc1cccc(NC(=O)COC(=O)c2ccccc2SCC(=O)N2CCCC2)c1	none (no result: SMN2 splice up)
C=CCn1c(CCCOc2ccc(Cl)cc2Cl)nnc1SCC(=O)Nc1nccs1	FLuc counter 13µM
COC(=O)c1ccccc1NC(=O)c1cnc2sc(N3CCOCC3)nn2c1=O	none (no result: NPC1 prom act, uPA generation, SMN2 splice up, Rab9 promoter act, ELG1 genotox)
CC(C)c1cc(C(=O)N/N=C/c2ccco2)n[nH]1	NPC1 prom act inconclusive, SMN2 splice up 16µM, Rab9 promoter act inconclusive, ELG1 genotox inconclusive, FLuc counter 17µM
CCC(C)NCC(=O)Nc1ccc(-c2nc3cc(NC(=O)CNC(C)CC)ccc3o2)cc1 (centres undefined)	SMN2 splice up inconclusive
CCc1ccc(NC(=O)CSc2ccc3nc(-c4ccc(OC)cc4)cn3n2)cc1	FLuc counter 2.7µM (no result: NPC1 prom act, uPA generation, SMN2 splice up, Rab9 promoter act, ELG1 genotox)
CCOC(=O)c1ccccc1NC(=O)CN(c1ccccc1OC)S(=O)(=O)c1ccc(C)cc1	none (no result: NPC1 prom act, uPA generation, SMN2 splice up, Rab9 promoter act, ELG1 genotox)
O=C(O)c1cccc2c1-c1ccccc1/C2=N\Nc1ccccc1	NPC1 prom act 3.2µM, Rab9 promoter act inconclusive, FLuc counter 11µM (no result: SMN2 splice up)
O=C(Cn1cnc2c(NCc3ccccc3)ncnc21)NCCCN1CCCC1=O	none (no result: NPC1 prom act, SMN2 splice up, Rab9 promoter act, FLuc counter)
O=C1N=c2ccccc2=C1c1sc(NS(=O)(=O)Cc2ccccc2)nc1O	FLuc counter 10.7µM (no result: SMN2 splice up)

Compound activity as filed in PubChem BioAssay.
